# Screening results: PubChem BioAssay, National Center for Advancing Translational Sciences (NCATS)
# Only some compounds are listed: those with a hit (about 5.8% of all), similar ones and a draw of the others.
# PINK1 modulator: A Quantitative High throughput Screen to Identify Chemical Modulators of PINK1 Expression; PINK1 immunofluorescence, high-content cytometry, 24 h; Potency, µM (highest dose often 76.6 µM), hits mostly activators; hit rate 0.2% among 410,000; AID 624263, 2012; active = well fitted activation curve with a large enough effect; inconclusive = small, poorly fitted or top-dose-only effect; cell line not stated here; note: nearly all actives have a fitted effect of over 65% in size
#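 Fluorescence from anti-PINK1 antibody, together with nuclear and cell stains, was scanned on a laser-scanning cytometer. Before staining, stable-line cells were incubated 24 hours with compounds at 5 concentrations; primary antibody 12 h at 10 degrees C.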
# SW480 rereplic: A quantitative high throughput screen for small molecules that induce DNA re-replication in SW480 colon adenocarcinoma cells; hit rate 1.8% among 340,000; Potency, µM (series often up to 46.1 µM), hits mostly activators; SW480 DNA re-replication, Hoechst DNA content imaging, 48 h; AID 624297, 2012; note: nearly all actives have a fitted effect of over 55% in size
#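 Per well, 250 cells were exposed to pinned compound for 48 hr. Nuclear DNA was visualised with Hoechst (40 min, 37 C) and total object intensity recorded by fluorescence scanning.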
# KB-3-1 tox: qHTS assay for MDR1-selective chemotherapeutics: Primary screen using the parental adenocarcinoma cell KB-3-1; Potency, µM (series often up to 46.1 µM), actives largely listed as cytotoxic; hit rate 1.4% among 400,000; KB-3-1 viability, CellTiter-Glo ATP luminescence, 72 h; note: nearly all actives have a fitted effect of over 60% in size
#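 Multi-concentration cytotoxicity screen in KB-3-1 cells grown in DMEM lacking phenol red with 10% FBS. After 72 h at 37 °C with compound, ATP-dependent luminescence was recorded.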
# ALOX12 inh: Primary qHTS assay for inhibitors of human arachidonate 12S-lipoxygenase (ALOX12): Round 2 | Polyunsaturated fatty acid lipoxygenase ALOX12 (Homo sapiens), P18054 | purified 12hLO, xylenol orange hydroperoxide absorbance | Potency, µM (titrated, usually from 108 µM), usual class: inhibitors | hit rate 1.1% among 580,000 | AID 1671190, 2021
# Target sequence (P18054 whole entry, looked up): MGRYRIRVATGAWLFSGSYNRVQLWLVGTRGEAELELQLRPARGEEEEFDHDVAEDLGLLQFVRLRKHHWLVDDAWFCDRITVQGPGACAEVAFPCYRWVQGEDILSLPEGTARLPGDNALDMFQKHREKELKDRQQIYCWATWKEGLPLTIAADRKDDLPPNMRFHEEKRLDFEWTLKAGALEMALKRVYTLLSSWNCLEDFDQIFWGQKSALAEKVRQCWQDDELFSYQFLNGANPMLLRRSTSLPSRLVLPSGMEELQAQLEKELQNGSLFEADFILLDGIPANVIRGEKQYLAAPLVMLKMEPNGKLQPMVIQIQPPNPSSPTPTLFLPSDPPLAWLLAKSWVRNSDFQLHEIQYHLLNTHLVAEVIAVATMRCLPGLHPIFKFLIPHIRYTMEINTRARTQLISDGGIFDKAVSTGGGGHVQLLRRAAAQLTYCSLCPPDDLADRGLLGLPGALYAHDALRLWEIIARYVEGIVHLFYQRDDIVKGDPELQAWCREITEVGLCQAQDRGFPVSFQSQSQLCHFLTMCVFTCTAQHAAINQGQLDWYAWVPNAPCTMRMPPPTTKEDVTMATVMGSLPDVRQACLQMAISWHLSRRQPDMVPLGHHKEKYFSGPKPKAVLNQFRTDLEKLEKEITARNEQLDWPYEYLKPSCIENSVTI
#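 Hydroperoxide product was detected by ferrous iron/xylenol orange as the 573 to 405 nm absorbance ratio. Arachidonic acid at 40 uM (final) was turned over for 30 min at room temperature by 150 nM human 12hLO, pH 7.0 Hepes buffer, after 15 min compound preincubation.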
# KB-V1 cytotox: qHTS assay for MDR1-selective chemotherapeutics: Primary screen using the drug-selected MDR subline cells KB-V1. hit rate 3.4% among 400,000. AID 1347076, 2019. KB-V1 MDR cells viability, CellTiter-Glo, 72 h. Potency, µM (highest dose often 46.1 µM), usual class: cytotoxic; note: nearly all actives have a fitted effect of over 60% in size
#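 KB-V1 MDR subline cells in DMEM (phenol-red free, 10% FBS) exposed to compounds in qHTS concentration series for 72 h at 37 degrees C. Viability read by CellTiter-Glo luminescence; concentration-effect curves fitted after normalization and correction.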
# MCF10A rereplic: A quantitative high throughput screen for small molecules that induce DNA re-replication in MCF 10a normal breast cells. MCF 10A DNA re-replication, Hoechst nuclear intensity, 48 h. Potency, µM (highest dose often 46.1 µM), actives largely listed as activators. AID 624296, 2012. hit rate 2.9% among 350,000; note: nearly all actives have a fitted effect of over 50% in size
# Numbers stand for hits; – = inactive; ? = inconclusive; · = no result given; [ ] = remark or other dose. Unless noted, calls come from the whole dose curve; as a rule, active = well fitted curve in the direction sought with a large enough effect; inconclusive = small, poorly fitted or top-dose-only effect, or another doubt; inactive = no such curve, though single readings can be large; an effect the other way counts as inactive or inconclusive.
SMILES,PINK1 modulator,SW480 rereplic,KB-3-1 tox,ALOX12 inh,KB-V1 cytotox,MCF10A rereplic
Cc1cc(C(=O)NNc2ccc(Cl)cc2)no1,–,–,?,?,–,7.3µM
CC(C)c1ccc(/C=N/n2c(COc3ccccc3)n[nH]c2=S)cc1,–,–,–,?,?,21µM
Cc1ccccc1-c1nn(-c2ccc(F)cc2F)cc1CN1CCC(O)CC1,·,·,·,–,·,·
CC(C)c1nc(N2CCN(C(=O)c3ccco3)CC2)c(C#N)c2c1COC(C)(C)C2,–,–,?,–,18µM,?
O=C(N/N=C/c1ccc(N2CCCCC2)o1)c1ccccc1[N+](=O)[O-],–,7.31µM,–,?,–,5.8µM
COc1cccc(-c2cnc3c(NC=O)cc(-c4cccc(NC(C)=O)c4)cn23)c1,–,·,–,–,?,·
COc1ccc(OCC(=O)Nc2ccc3c(=O)c4cccc(F)c4oc3c2)cc1,·,·,·,–,·,·
CCOC(=O)N/N=C\c1ccccc1OC/C=C/c1ccccc1,–,?,–,–,–,?
CCOc1ccc(Cn2c3ccc(OC)cc3c3nc4ccccc4nc32)cc1OC,–,?,–,–,–,7.3µM
Cc1[nH]n(C)c(=O)c1C(=O)c1c(-c2ccccc2Cl)noc1C,–,?,–,–,–,26µM
COCCCN=C1NN=C(c2cc(C)n(Cc3ccccc3Cl)c2C)CS1,?,0.651µM,1.3µM,?,1.46µM,?
CCc1ccc(C(=O)N2C[C@@H](CO)[C@H](c3nc(CCOC)no3)C2)cc1,·,·,·,–,·,·
O=C(Nc1ccc(Oc2ccccc2)cc1)O[C@@H]1CO[C@H]2[C@@H]1OC[C@@H]2NC(=O)c1ccccn1,·,·,·,–,·,·
O=C(COC(=O)c1cc2ccccc2[nH]1)NCc1ccccc1,·,·,·,–,·,·
CSc1nc2ccc(NC(=O)Cc3cccc(C(F)(F)F)c3)cc2s1,·,·,·,–,·,·
CCCCC1Cc2[nH]c(=S)[nH]c(=O)c2C(c2cccc3ccccc23)O1 (stereo unspecified),–,·,–,13µM,–,·
Clc1ccc(-c2csc3ncnc(N4CCc5ccccc5C4)c23)cc1,–,–,–,–,16.4µM,?
CC(=O)Nc1cccc(-c2ccnc3c2CC(C)(C(=O)NCCc2ccccc2)O3)c1 (stereo unspecified),–,·,4.11µM,–,?,·
CC(C(=O)NCC1CCCO1)N(C(=O)c1snc(C(N)=O)c1N)c1ccccc1 (stereo unspecified),–,–,–,–,–,–
CCCN1CCN(C(=S)Nc2ccccc2C(F)(F)F)CC1,–,–,21µM,–,3.3µM,–
O=C(NCc1ccc(Cl)cc1)C1CCCN(c2ncnc3nc[nH]c23)C1 (stereo unspecified),·,·,·,–,·,·
Fc1ccc(-c2cnc(COc3ccc(Cl)cc3)o2)cc1,·,·,·,14.1µM,·,·
O=C1CCc2cc(-c3csc(NC4CC4)n3)ccc2N1,·,·,·,35.5µM,·,·
Cc1cc2ccccc2c[n+]1C1CCCCC1,·,·,4.6µM,·,–,·
Cc1ccc(S(=O)(=O)ON2C(=O)c3ccccc3C2=O)c(C)c1,–,?,–,?,–,13µM
SMILES,PINK1 modulator,SW480 rereplic,KB-3-1 tox,ALOX12 inh,KB-V1 cytotox,MCF10A rereplic
O=C(Nc1sc2c(c1C(=O)O)CCC2)c1cccs1,–,–,?,–,23µM,–
Cc1nc(CNC(=O)CC2C(=O)NCCN2Cc2ccccn2)n[nH]1 (stereo unspecified),·,·,·,–,·,·
CCCCCN(C(=O)CCC(=O)OCc1ccc(C(C)(C)C)cc1)c1c(N)n(CCCC)c(=O)[nH]c1=O,–,–,–,–,–,20.6µM
CC(=O)N1CCc2c(sc(NC(=O)C3CC3)c2-c2nc3ccccc3s2)C1,–,?,?,?,–,23µM
CCOC(=O)Nc1nc2ccc(Cn3cccc3)cc2[nH]1,–,1.3µM,0.581µM,?,1.16µM,3.26µM
Nc1c(Br)cc(Br)c2c1-c1ccc([N+](=O)[O-])cc1C2,–,–,–,?,?,–
CCOC(=O)/C(=C\c1ccc(OC(F)F)cc1)C1=Nn2c(nnc2-c2ccc(Cl)cc2)SC1,–,16µM,?,·,–,5.2µM
COc1ccc(OC)c(NC(=O)CSc2nc3ccccc3cc2Cc2ccccc2)c1,–,–,–,–,–,14.6µM
O=C(O)CSc1cc(Cl)ccc1Cl,·,·,·,–,·,·
O=C(CCc1cccs1)Nc1ccc(N2CCOCC2)cn1,·,·,·,–,·,·
COc1ccc(-c2noc(Nc3cc(OC)cc(OC)c3)n2)cc1,·,·,·,18µM,·,·
COc1ccc(C2=NN(c3ccc(C=O)cc3)C(c3ccccc3)C2)cc1 (stereo unspecified),–,?,–,·,–,?
CN(C(=O)NC1CCCCC1)[C@H]1C[C@H]2c3[nH]c4ccccc4c3CCN2C(=O)[C@H]1CO,–,·,6.5µM,?,–,·
Cn1cccc1CC(=O)N/N=C\c1c2ccccc2cc2ccccc12,·,?,–,–,–,?
CC(Oc1ccccc1F)C(=O)/C=C/N(C)C (stereo unspecified),–,–,–,?,?,–
CCOC(=O)c1ccc(N2CSC3=C(C#N)C(c4cccs4)CC(=O)N3C2)cc1 (stereo unspecified),–,–,–,17.8µM,–,–
COc1ccc(NC(=O)c2ccc3c(c2)N(C)C2CCCCN2C3=O)cc1 (stereo unspecified),·,·,·,–,·,·
CC1CCC(NCCNC(=O)c2ccco2)CC1 (stereo unspecified),–,–,–,2.8µM,–,–
CNc1oc(-c2ccc(Cl)cc2)nc1S(=O)(=O)c1ccc2c(c1)OCCO2,·,·,·,–,·,·
Cc1ccc(-c2nnn(CC(=O)N(c3ccccc3)C(C(=O)NCC3CCCO3)c3ccc(Cl)cc3)n2)cc1 (stereo unspecified),–,–,–,–,–,18µM
COc1ccc(Cl)cc1/C=C1/C(=O)ON=C1C,–,?,–,32µM,–,–
O=C1Cc2cc(-c3csc(NC4CC4)n3)ccc2N1,·,·,·,39.8µM,·,·
CCn1cnc2c1c(=O)n(CC(=O)c1cc(C)n(CC3CCCO3)c1C)c(=O)n2Cc1ccccc1 (stereo unspecified),·,·,·,–,·,·
FC(F)(F)c1cnc(Sc2nnc3ccccn23)c(Cl)c1,·,·,·,–,·,·
Cc1ccc(Cc2c(C)nc3c(-c4ccccc4)c(C)[nH]n3c2=O)cc1,–,·,?,–,?,·
